# Source: PubChem BioAssay
# Rows were chosen to be rich in hits. Some 2.4% of all compounds tested hit in one or more screens of this group.
# D2 antagonist: HTS Assay for Allosteric Antagonists of the Human D2 Dopamine Receptor: Primary Screen for Antagonists; D(2) dopamine receptor (Homo sapiens), P14416; HEK293 TREx D2 cells, calcium flux, dopamine EC80; inhibition, % at 10 µM; 340,000 compounds, 2% hits; in the data active = inhibition above about 30%; inactive = below that, where a call was filed; note: 0% is about no effect
# Target sequence (P14416 whole entry, looked up): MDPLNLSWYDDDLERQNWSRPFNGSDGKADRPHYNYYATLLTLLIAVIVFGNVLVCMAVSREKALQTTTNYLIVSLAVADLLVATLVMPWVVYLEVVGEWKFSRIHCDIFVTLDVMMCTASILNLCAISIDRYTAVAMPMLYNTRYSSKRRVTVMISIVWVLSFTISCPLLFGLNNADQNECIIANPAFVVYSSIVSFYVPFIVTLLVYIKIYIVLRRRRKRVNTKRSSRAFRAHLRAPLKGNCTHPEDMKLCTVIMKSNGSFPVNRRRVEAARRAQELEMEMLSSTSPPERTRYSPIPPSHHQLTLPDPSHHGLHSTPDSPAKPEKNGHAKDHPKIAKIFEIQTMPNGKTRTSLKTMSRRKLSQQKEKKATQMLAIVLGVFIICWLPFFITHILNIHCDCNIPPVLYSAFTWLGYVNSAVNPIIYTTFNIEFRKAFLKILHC
#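 HEK293 T-REx D2 cells, tet-induced, calcium dye no-wash. Cpd pintool add, 180 s kinetic, then EC80 DA, 180 s kinetic. Ca flux read.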
# D2 PAM-1: HTS Assay for Positive Allosteric Modulators of the Human D2 Dopamine Receptor: Primary Screen for Potentiators | D(2) dopamine receptor (Homo sapiens), P14416 | HEK293 T-REx D2, calcium flux, EC20 dopamine potentiation | potentiation, % at 10 µM | 340,000 compounds, 0.34% hits;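 active = potentiation over 3 SD above the plate norm, cut at about 30% in these data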; note: 0% is about no effect
#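 Primary screen. Calcium kinetics in induced HEK293 T-REx D2 cells: compound pre-addition 180 s, EC20 dopamine, 180 s more.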
# D2 ag-1: HTS Assay for Allosteric Agonists of the Human D2 Dopamine Receptor: Primary Screen for Agonists | D(2) dopamine receptor (Homo sapiens), P14416 | HEK293 T-REx D2 cells, calcium flux agonist mode | activation, % at 2 µM | 340,000 compounds, 0.53% hits;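 active = activation over 3 SD above normal in the single-dose calcium agonist read, cut at about 30% in these data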; note: 0% is about no effect
#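 Agonism is scored from calcium flux in a force-coupled, inducible HEK293 cell line expressing D2, read kinetically for 180 s after compound addition against dopamine controls.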
# D2 PAM-2: Beta-Arrestin HTS for Positive Allosteric Modulators of the Human D2 Dopamine Receptor: Potentiators; DiscoveRx D2 beta-arrestin cells, luminescence, 90 min; 100% = 57 uM dopamine signal; D(2) dopamine receptor (Homo sapiens), P14416; potentiation, % (concentration not given with the values); AID 624464, 2012; 360,000 compounds, 0.23% hits; in the data active = potentiation above about 50%
#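 PathHunter beta-arrestin assay in DiscoveRx D2 cells. Compounds were added with an EC20 of dopamine (50 nM final) for 90 min at 37 deg C. Luminescence was read 1 h after detection reagent, with 57 uM dopamine as the EC100 control.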
# D2 ag-2: Beta-Arrestin HTS for Positive Allosteric Modulators of the Human D2 Dopamine Receptor: Agonists. D(2) dopamine receptor (Homo sapiens), P14416. AID 624465, 2012. activation, % (no concentration beside the values). DiscoveRx PathHunter D2 beta-arrestin, luminescence, 90 min; 100% = 57 uM dopamine signal. 360,000 compounds, 0.084% hits; in the data active = activation above about 40%
#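 DiscoveRx PathHunter D2 beta-arrestin cells (2,100/well) attached overnight, then compound-stimulated 90 min at 37 C in HBSS/10 mM HEPES/0.1% Tween-20 buffer; beta-galactosidase complementation read by luminescence after 1 h at ambient temperature. Dopamine 57 uM final (EC100) as control.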
# * = called active by the depositor; ? = inconclusive; . = not tested or not shown.
SMILES,D2 antagonist,D2 PAM-1,D2 ag-1,D2 PAM-2,D2 ag-2
Cc1ccc(-c2nc3cc(C(C)C)ccc3o2)cc1NC(=O)c1cccs1,.,-2,0,.,.
COc1ccccc1N1CCN(c2ccc(=O)n(CC(=O)Nc3cc(F)ccc3C)n2)CC1,.,-2,-1,.,.
Cc1ccc(C)c(N2CCN(C(=O)CN3C(=S)NC(C)(C)CC3C)CC2)c1 (stereo not drawn),41*,2,5,-3,2
Cc1ccc2nc(Nc3ccccc3)c(C=O)c(=O)n2c1,-1,37*,0,20,6
COc1cccc(NC(=O)/C=C/c2ccc(S(=O)(=O)N3CCOCC3)cc2)c1,47*,-21,0,-4,-2
O=C(COc1cccc(F)c1)N1c2ccccc2Sc2ccccc21,-7,0,0,93*,?
CCOC(=O)/C=C/C(=O)OCc1csc(CC(=O)Nc2ccccc2C)n1,-2,-2,1,8,-7
COc1cc(CO)ccc1Oc1nnnn1-c1ccc(C(N)=O)cc1,31*,-6,0,-6,-1
Cc1cccnc1NC(=O)CSc1ccc2c(c1)OCCO2,32*,-1,2,-2,-1
COc1ccccc1OCCCCN1CCN(C(c2ccccc2)c2ccccc2)CC1,61*,-19,25,-14,-3
O=[N+]([O-])c1ccc(NN=Cc2ccccc2O)nc1,.,.,.,-13,-3
CC1(C(=O)NC(=S)NNC(=O)c2ccncc2)CCCCC1,34*,-3,10,-28,-14
Cc1nn(Cc2ccc(Cl)c(Cl)c2)c(C)c1NC(=O)c1noc2c1CCc1ccccc1-2,.,6,1,.,.
Cc1ccc(CO/N=C\Cc2snc(Sc3ncc(C(F)(F)F)cc3Cl)c2C#N)cc1,33*,-1,0,11,2
COc1ccc(CCNCCC(c2ccccc2)c2ccccc2)cc1OC,.,.,.,-46,-5
CCOc1ccc(-c2nc(-c3ccccc3C)no2)cc1,53*,.,1,.,.
CCOC(=O)/C(N=Nc1ccc2c(c1)OCO2)=C(\C)O,8,119*,-1,4,2
CCOc1ccc(CNCCN2CCCC2)cc1,74*,-19,1,-14,-4
CCCCN(CC)C(=O)CSc1nc2n[nH]c(C)c2c(=N)n1-c1cccc(Cl)c1,.,17,.,.,.
COc1ccc2sc(N(Cc3cccnc3)C(=O)C3COc4ccccc4O3)nc2c1 (stereo not drawn),.,-1,1,.,.
O=C(Cc1ccccc1[N+](=O)[O-])NCc1ccc(Cl)cc1Cl,33*,6,-3,7,-1
CCn1c(Cc2ccccc2)nnc1SCC(=O)Nc1ccccc1O,40*,3,-1,2,5
CCN1CCN(c2ccc(S(=O)(=O)N3CCOCC3)cc2NC(=O)CCOc2ccccc2)CC1,32*,-18,1,-27,-4
O=C(CC1N=C2c3ccccc3N=C(SCc3ccccc3F)N2C1=O)NCc1ccc2c(c1)OCO2 (stereo not drawn),.,.,0,.,.
COc1cc2c(cc1OC)C(=O)C(c1ccc3c(c1)OCO3)CC2 (stereo not drawn),.,.,.,-3,-3
SMILES,D2 antagonist,D2 PAM-1,D2 ag-1,D2 PAM-2,D2 ag-2
Cc1cc2n(n1)SC(Nc1cccc3ccccc13)N2 (stereo not drawn),-2,0,1,11,-1
COc1cccc(NC(=O)/C=C/c2ccccc2[N+](=O)[O-])c1,-5,-21,-1,-28,0
O=C(c1cccs1)N1CCN(C(=O)C2CCCO2)CC1 (stereo not drawn),37*,-7,7,-1,-1
O=c1oc2ccccc2n1CCn1c2ccccc2c2nc3ccccc3nc21,4,76*,1,-8,-3
CC(C)CCn1c(SCc2cccc(F)c2)nc2ccsc2c1=O,.,9,1,.,.
CC1=Nc2cccc3cccc(c23)N1,-1,14,0,56*,7
COc1ccc(N2CCN(CC(O)COc3c(OC)cccc3OC)CC2)cc1 (stereo not drawn),21,-18,-2,-24,-9
O=C(NCc1ccccc1)C(c1cccnc1)N(C(=O)c1ccccn1)c1ccccc1F (stereo not drawn),-1,1,-1,-6,-5
O=C(CN1CCOCC1)N1CCN(c2ccc([N+](=O)[O-])cc2)CC1,83*,-14,0,-10,-6
O=C(N/N=C/c1cc(Br)c(Br)o1)c1cc2ccccc2o1,33*,-24,0,-37,6
COc1c(Cl)cc(C(=O)N(Cc2ccc(C)o2)C2CCS(=O)(=O)C2)cc1Cl (stereo not drawn),.,12,-1,.,.
Cc1cc(NC(=O)CSc2nc(=O)n3cc(Cl)ccc3n2)no1,.,.,.,-3,-1
COc1cc(NC(=O)CCCc2nnc3n(CC(C)C)c(=O)c4sccc4n23)cc(OC)c1,.,-5,0,.,.
Cc1nc(C)n(CC(C)C(=O)N2CCN(S(=O)(=O)c3ccccc3)CC2)n1 (stereo not drawn),32*,-15,-1,-1,-2
CCC(=O)N1c2ccccc2CC1C(=O)NCCN1CCN(c2cc(Cl)ccc2C)CC1 (stereo not drawn),.,-6,1,.,.
N#Cc1ccccc1NC(=O)CN1CCN(c2ccccn2)CC1,-2,-4,10,-1,8
CCCN(CC(=O)Nc1ccccc1C)C(=O)c1ccc(C(=O)c2ccccc2)cc1,43*,-2,2,-22,-2
CCOC(=O)N=S(N)(=O)c1ccc(Cl)cc1 (stereo not drawn),-13,31*,0,-2,0
Cc1c(C(=O)OC2CCCCC2)sc2nc[nH]c(=O)c12,-1,31*,0,-7,-1
CCCc1cc(N2CCCC(C(=O)NCc3ccc4c(c3)OCO4)C2)n2ncnc2n1 (stereo not drawn),4,36*,-1,6,4
COCCn1c(=O)[nH]c2cc(C(=O)NCCCN3CCN(c4ccc(F)cc4)CC3)ccc2c1=O,58*,-30,35*,-8,5
Cc1nn(CCCC(=O)NCc2cccc(Cl)c2)c(=O)c2c1sc1ccccc12,.,-2,0,.,.
O=C(c1ccco1)N1CCN(Cc2nnc(-c3ccccc3F)o2)CC1,-15,35*,-2,-2,2
COc1cc(NC(=O)Cn2nnnc2-c2ccccc2F)cc(OC)c1OC,.,-1,-1,.,.
COc1ccccc1CN1CCc2c([nH]c3ccccc23)C1,53*,-19,4,-69,-4
Cc1cc(C(=O)Nc2ccccc2C)on1,-3,8,0,-4,-4
